In PubChem BioAssay (NCI):
Compounds without any hit were thinned out: in the full panel of roughly 83,000, 20% have a hit.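 For each line, cells grew in 96-well plates with the test compound present at a single concentration for 48 hours.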 The source made the active and inactive calls. Rule for the calls: active = growth percent below 10; inactive = the rest.

Assays:
Assay in all cases: NCI-60 one-dose screen, 48 h (100 = growth as untreated, 0 = no growth, -100 = all killed)
SK-MEL-2 melanoma = settings: 10 µM unless noted
EKVX NSCLC = settings: 10 µM unless noted
SN12C renal = settings: 10 µM unless noted
UO-31 renal = settings: 10 µM unless noted
TK-10 renal = settings: 10 µM unless noted
ACHN renal = settings: 10 µM unless noted
CAKI-1 renal = settings: 10 µM unless noted
A498 renal = settings: 10 µM unless noted
MOLT-4 leukemia = settings: 10 µM unless noted
SR leukemia = settings: 10 µM unless noted
RPMI-8226 leukemia = settings: 10 µM
OVCAR-8 ovarian = settings: 10 µM unless noted
OVCAR-5 ovarian = settings: 10 µM unless noted
SK-OV-3 ovarian = settings: 10 µM
IGROV1 ovarian = settings: 10 µM unless noted
OVCAR-3 ovarian = settings: 10 µM unless noted
HS 578T breast = settings: 10 µM unless noted
OVCAR-4 ovarian = settings: 10 µM unless noted
NCI/ADR-RES ovarian = settings: 10 µM unless noted
CCRF-CEM leukemia = settings: 10 µM unless noted

Measured: growth

O=C(CCc1nnc2sc(/C=C\c3ccccc3)nn12)c1nc2ccccc2[nH]1
inactive: SK-MEL-2 melanoma 98.1% | EKVX NSCLC 88.6% | SN12C renal 91.9% | UO-31 renal 70.4% | TK-10 renal 113% | ACHN renal 99.5% | CAKI-1 renal 93.4% | A498 renal 65.2% | MOLT-4 leukemia 62.8% | SR leukemia 63.5% | RPMI-8226 leukemia 72% | OVCAR-8 ovarian 92.7% | OVCAR-5 ovarian 116% | SK-OV-3 ovarian 97.2% | IGROV1 ovarian 96% | OVCAR-3 ovarian 115% | HS 578T breast 83.1%

O=S(=O)(/N=C1C=C/C(=N\S(=O)(=O)c2ccccc2)c2ccccc2\1)c1ccccc1
inactive: SK-MEL-2 melanoma 114% | EKVX NSCLC 104% | SN12C renal 101% | UO-31 renal 67.1% | TK-10 renal 147% | ACHN renal 105% | CAKI-1 renal 99.4% | A498 renal 117% | MOLT-4 leukemia 87.1% | SR leukemia 107% | RPMI-8226 leukemia 77.9% | OVCAR-8 ovarian 94.9% | OVCAR-5 ovarian 114% | OVCAR-4 ovarian 91.9% | SK-OV-3 ovarian 104% | IGROV1 ovarian 112% | OVCAR-3 ovarian 101% | HS 578T breast 112% | NCI/ADR-RES ovarian 102%

Clc1ccc2c(c1)C[C@H]1C[C@@H](c3cccs3)N2O1
inactive: SK-MEL-2 melanoma 113% | EKVX NSCLC 83.2% | SN12C renal 106% | UO-31 renal 93.4% | TK-10 renal 104% | ACHN renal 104% | CAKI-1 renal 94.4% | A498 renal 77.1% | MOLT-4 leukemia 89.3% | SR leukemia 82.4% | RPMI-8226 leukemia 86.7% | OVCAR-8 ovarian 99.9% | OVCAR-5 ovarian 89.5% | SK-OV-3 ovarian 98.9% | IGROV1 ovarian 94.5% | OVCAR-3 ovarian 114% | NCI/ADR-RES ovarian 102%

N#CC1=C(N)Oc2cc(N)ccc2C1c1ccc(F)cc1 (stereo not given)
inactive: SK-MEL-2 melanoma 79.8% | EKVX NSCLC 97.1% | SN12C renal 90.4% | UO-31 renal 79.5% | TK-10 renal 84.8% | ACHN renal 99.4% | CAKI-1 renal 62.6% | A498 renal 64.8% | CCRF-CEM leukemia 66.6% | MOLT-4 leukemia 70.8% | SR leukemia 20.5% | OVCAR-8 ovarian 98.6% | OVCAR-5 ovarian 97.2% | OVCAR-4 ovarian 94.1% | SK-OV-3 ovarian 85.2% | IGROV1 ovarian 69.4% | OVCAR-3 ovarian 96.8% | HS 578T breast 81.4% | NCI/ADR-RES ovarian 44.9%

CCCCOC(=O)C1OC(Oc2ccc3c(C)cc(=O)oc3c2)[C@@H](OC(C)=O)C(OC(C)=O)C1OC(C)=O (stereo not given in full)
inactive: SK-MEL-2 melanoma 103% | EKVX NSCLC 89.5% | SN12C renal 99.6% | UO-31 renal 87.1% | TK-10 renal 99.2% | ACHN renal 101% | CAKI-1 renal 94.1% | CCRF-CEM leukemia 94.1% | MOLT-4 leukemia 107% | SR leukemia 88.1% | RPMI-8226 leukemia 97.9% | OVCAR-8 ovarian 104% | OVCAR-5 ovarian 97.8% | OVCAR-4 ovarian 101% | IGROV1 ovarian 101% | OVCAR-3 ovarian 108% | HS 578T breast 101% | NCI/ADR-RES ovarian 99.9%

CN1CCc2cccc3c2C1Cc1ccc(O)c(O)c1-3 (stereo not given)
inactive: SK-MEL-2 melanoma 117% | EKVX NSCLC 75.4% | SN12C renal 88.4% | UO-31 renal 64.2% | TK-10 renal 129% | ACHN renal 73% | CAKI-1 renal 63.4% | A498 renal 103% | CCRF-CEM leukemia 37.9% | OVCAR-8 ovarian 89% | OVCAR-5 ovarian 88.3% | SK-OV-3 ovarian 102% | IGROV1 ovarian 76.2% | OVCAR-3 ovarian 28% | HS 578T breast 99.1% | NCI/ADR-RES ovarian 81%

O=C(Nc1ccccc1)Oc1cccc2cccnc12
active: CCRF-CEM leukemia 7.23% | OVCAR-3 ovarian -19.4%
inactive: SK-MEL-2 melanoma 93.9% | EKVX NSCLC 82.2% | SN12C renal 94.9% | UO-31 renal 68.1% | TK-10 renal 104% | ACHN renal 84.7% | CAKI-1 renal 93.9% | A498 renal 119% | MOLT-4 leukemia 55.3% | SR leukemia 48.2% | OVCAR-8 ovarian 74.4% | OVCAR-5 ovarian 92.9% | OVCAR-4 ovarian 76.8% | SK-OV-3 ovarian 112% | IGROV1 ovarian 20.4% | HS 578T breast 116% | NCI/ADR-RES ovarian 78.5%

COc1ccc(C(=O)COc2cccc(/C=C3\CSc4ccc(C)cc4C3=O)c2)cc1
inactive: SK-MEL-2 melanoma 79.5% | EKVX NSCLC 106% | SN12C renal 91.7% | UO-31 renal 78.5% | TK-10 renal 101% | ACHN renal 101% | CAKI-1 renal 91.6% | A498 renal 112% | OVCAR-8 ovarian 66.4% | OVCAR-4 ovarian 90.2% | SK-OV-3 ovarian 107% | OVCAR-3 ovarian 97.5% | HS 578T breast 110%
active: CCRF-CEM leukemia -9.38% | MOLT-4 leukemia -7.35% | SR leukemia -7.75% | RPMI-8226 leukemia -23.5%

Cc1nc(NN)c([N+](=O)[O-])c(NN)n1
inactive: SK-MEL-2 melanoma 104% | EKVX NSCLC 112% | SN12C renal 103% | UO-31 renal 94.5% | TK-10 renal 118% | ACHN renal 110% | CAKI-1 renal 99.1% | A498 renal 142% | MOLT-4 leukemia 89.6% | SR leukemia 73.5% | RPMI-8226 leukemia 82.5% | OVCAR-8 ovarian 102% | OVCAR-5 ovarian 92.8% | OVCAR-4 ovarian 114% | SK-OV-3 ovarian 121% | IGROV1 ovarian 108% | OVCAR-3 ovarian 99.9% | HS 578T breast 139%
